Reference: PubChem BioAssay (NCATS)

Molecular target: Cytochrome P450 3A4 (Homo sapiens) (UniProt P08684)
Experiment: qHTS Assay for Activators of Cytochrome P450 3A4 (AID 885); further: nearly all actives have a fitted effect of over 65% in size
Details: recombinant CYP3A4, Luciferin-PPXE luminescence, 60 min; series mostly up to 57.1 µM; activity change, positive = activation: at the top concentration; active means well fitted activation curve with a large enough effect; inconclusive means small, poorly fitted or top-dose-only effect; inactive means no such curve, though single readings can be large or run the other way
Outline: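 Luminescent readout of luciferin formed from 25 uM Luciferin-PPXE (KM level) by 20 nM CYP3A4 in 200 mM KPO4, with 60 min NADPH-driven reaction at room temperature after 10 min compound exposure. Ketoconazole (57 uM) defined 100% inhibition.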

Chain of Cytochrome P450 3A4 (Homo sapiens) (P08684 whole entry, looked up): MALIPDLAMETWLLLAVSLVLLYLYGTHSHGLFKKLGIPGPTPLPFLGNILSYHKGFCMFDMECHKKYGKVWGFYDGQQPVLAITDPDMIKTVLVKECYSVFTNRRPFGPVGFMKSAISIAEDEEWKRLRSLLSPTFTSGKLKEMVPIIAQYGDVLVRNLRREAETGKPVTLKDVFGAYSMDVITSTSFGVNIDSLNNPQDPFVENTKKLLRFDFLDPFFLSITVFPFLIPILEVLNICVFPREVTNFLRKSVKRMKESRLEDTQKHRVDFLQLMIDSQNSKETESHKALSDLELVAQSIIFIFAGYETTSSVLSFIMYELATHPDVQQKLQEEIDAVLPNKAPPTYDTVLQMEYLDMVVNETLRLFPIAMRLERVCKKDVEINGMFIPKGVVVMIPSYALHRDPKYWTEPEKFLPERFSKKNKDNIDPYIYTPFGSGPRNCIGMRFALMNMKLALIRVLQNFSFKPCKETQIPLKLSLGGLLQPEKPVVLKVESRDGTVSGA

Activity change, positive = activation, inactive:
C/C(CCN1CCCc2nc(C)c(C)cc21)=N\O[C@@H](C)c1cc(-c2c(C)cc(C)cc2C)no1 -56.9% [at 11.4 µM]
N#Cc1ccc(C23CC4(C2)[C@H](CN(P(=O)(c2ccccc2)c2ccccc2)[C@@H]4c2ccccc2)C3c2ccc(Cl)nc2)cc1 (stereo partly drawn) -56.6%
Cn1c(N)c(C(=O)COC(=O)c2cc(C3CC3)nc3ccccc23)c(=O)n(C)c1=O -48.2%
CCC1=C2CC[C@H]3C(=O)NC(=O)[C@H]3[C@H]2[C@@]2(Cc3ccccc3)C(=NCC(=O)OC)OC(=O)N2C1=O -56.7%
COC(=O)[C@@H]1C[C@H]2CC[C@H](O)C[C@H]2N1Cc1ccc(N2CCOCC2)cc1 -51.5%
C[C@H]1CC[C@H]2C(=O)N3[C@H](c4ccc(Br)cc4)[C@@H](C)CC[C@H]3C(=O)N2[C@@H]1c1ccc(Br)cc1 -43.1% [at 11.4 µM]
COC(=O)[C@@H]1C[C@@H]2CC[C@@H](O)C[C@@H]2N1Cc1ccc(N2CCN(C)CC2)cc1 -46%
CO[C@H]1COC(=O)[C@H]2CCCN2C(=O)C/C=C\[C@@H](C)[C@H](OC)COC(=O)C/C=C\[C@@H]1C -32.7% [at 11.4 µM]
CO[C@@H]1COC(=O)C/C=C\[C@@H](C)COC(=O)[C@H](COCc2ccccc2)NC(=O)C/C=C\[C@H]1C -56.3% [at 11.4 µM]
Cc1nc(NC2CCCCC2)c2nc(-c3ccccc3)n(CCCN3CCOCC3)c2n1 -51.2%
CO[C@@H]1COC(=O)C/C=C\[C@@H](C)[C@@H]2C=C[C@H](O)[C@@H](COC(=O)CCC[C@H]1C)O2 -44.8% [at 11.4 µM]
COc1ccc(O[C@H]2C=C[C@@H](c3ccccc3)O[C@H]2CO/N=C(/C)CCC(=O)OC[C@@H]2O[C@H](C#Cc3ccccc3)C=C[C@@H]2Oc2ccc(C)cc2)cc1 -52.7% [at 11.4 µM]
C#CCCCO/N=C1/C[C@@H](O)[C@@H](O)[C@@H]2[C@@H]3C(=O)N(CCC(=O)OCC)C(=O)[C@H]3CC[C@H]12 -51% [at 11.4 µM]
